Screening results as filed in PubChem.
Rows were chosen to be rich in hits. Some 5.4% of all compounds tested hit in one or more screens of this group.
Exocytosis inh: lytic granule exocytosis inhibition; hit rate 0.66% among 360,000; inhibition, % at 10 µM; TALL-104 LAMP-1 surface exposure, flow cytometry; cells stimulated with thapsigargin and PMA;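 active = inhibition above about 55%, limit read from the data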
SMARCA2 activ: SMARCA2 function activation, primary screen; MG213 cells, MMTV-luciferase reporter, dexamethasone, overnight; activation, % at 9.1 µM; hit rate 1% among 370,000; AID 652017; in the data active = activation above about 7.8%;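 note: 0% = vehicle wells and 100% = reference activator wells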
JMJD2C inh: inhibitors of human GASC-1 (JMJD2C) demethylase; Q9H3R0; GST-JMJD2C(1-420) H3K9me3 demethylation, DELFIA europium; inhibition, % at 2.35 µM; hit rate 0.069% among 330,000; AID 2099;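 active = more than half of a compound's replicate wells show inhibition beyond 50%, single wells judged on their own value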;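 note: signal counts dimethyl H3K9 product captured on neutravidin plate; 0% = median of DMSO wells and 100% = 0.3 times that DMSO median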
Target sequence (Q9H3R0 1-420 limits assumed): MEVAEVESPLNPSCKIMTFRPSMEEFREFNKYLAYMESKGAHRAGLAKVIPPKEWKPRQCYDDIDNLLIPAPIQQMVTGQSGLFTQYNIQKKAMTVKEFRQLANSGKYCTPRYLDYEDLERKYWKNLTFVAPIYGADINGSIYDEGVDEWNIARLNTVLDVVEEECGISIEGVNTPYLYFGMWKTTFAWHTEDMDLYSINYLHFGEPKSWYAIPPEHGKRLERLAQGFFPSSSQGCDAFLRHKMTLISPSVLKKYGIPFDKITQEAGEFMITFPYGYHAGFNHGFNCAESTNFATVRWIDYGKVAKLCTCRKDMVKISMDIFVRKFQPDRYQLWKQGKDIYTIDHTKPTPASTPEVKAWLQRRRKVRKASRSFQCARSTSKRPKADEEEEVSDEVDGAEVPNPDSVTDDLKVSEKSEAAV
beta cell repl: inducers of beta-cell replication in MIN6 cells; MIN6 cells proliferation, ATPlite luminescence, 48 h; cells starved in 0.2% serum; 100% = growth in 10% serum; proliferation, % at 10 µM; hit rate 0.29% among 330,000; AID 2380;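 active = compounds whose signal lies at least 3.5 SD above the mean of all wells on their plate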;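 note: 0% = DMSO-treated cells in low-serum medium and 100% = 10% serum control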
ALR H2O2 inh: inhibitors of human sulfhydryl oxidase ALR; P55789; AID 485317; purified ALR, DTT oxidation, H2O2 HRP-luminol luminescence; hit rate 3.8% among 290,000; inhibition, % (test concentration not listed);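 active = mean replicate inhibition above about 79%, with every replicate also reaching it, limit read from the data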
Target sequence (P55789 whole entry, looked up): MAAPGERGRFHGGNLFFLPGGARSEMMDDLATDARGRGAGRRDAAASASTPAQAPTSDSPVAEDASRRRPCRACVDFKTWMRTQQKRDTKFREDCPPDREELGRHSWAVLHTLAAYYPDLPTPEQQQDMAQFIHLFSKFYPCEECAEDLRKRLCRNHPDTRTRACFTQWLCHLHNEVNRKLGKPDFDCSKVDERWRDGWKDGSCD
M18AAP inhibitor: PfM18AAP enzyme inhibition | recombinant PfM18AAP, H-Glu-NHMec fluorogenic cleavage | inhibition, % at 7.35 µM | hit rate 1.2% among 290,000 | AID 1822;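 active = inhibition above the campaign mean inhibition over all tested compounds plus 3 SD, cut at about 28% in these data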;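 note: 0% = plate median of test compound wells and 100% = 2 mM ZnCl2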
SMARCA2 act conf: confirmation of SMARCA2 (BRM) function activators; hit rate 30% among 3,500; activation, % at 9.1 µM; shares compounds with SMARCA2 activ; MG213 cells, MMTV-luciferase with dexamethasone, luminescence, overnight; MG213 cells expressing E1A, Rb sequestered; DMSO wells 0%, reference activator 100%;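 active = activation above its plate's cutoff, the mean activation of tested wells plus 3 SD, cut at about 7.9% in these data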
VP16 Luc act: counter-screen for SMARCA2 activators: GAL4-VP16 luciferase reporter activation | shares compounds with SMARCA2 activ | HEK293 GAL4-VP16 pG5luc reporter, luciferase luminescence; scaled: DMSO wells 0%, SAHA wells 100% | activation, % at 9.1 µM | hit rate 41% among 3,500;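 active = activation above the solvent-only control well mean plus 3 SD, averaged across control plates, cut at about 5.2% in these data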
The depositor's hits bear a star.

What do the screens show for `COC(=O)[C@]12C[C@H](CC(=O)NCc3ccccc3)C(=O)N(CCc3ccc(OC)c(OC)c3)C1=C[C@H](C(C)C)O[C@@H]2C1CC1`?
SMARCA2 activ: -2

How did COc1ccc(NC(=O)c2ccc([N+](=O)[O-])o2)cc1 do in these assays?
Exocytosis inh: 18; SMARCA2 activ: 12*; JMJD2C inh: 2; beta cell repl: -4; ALR H2O2 inh: -27; M18AAP inhibitor: -3; SMARCA2 act conf: 29*; VP16 Luc act: 3

What do the screens show for `CC(C)CC1NC(=O)N(CC(=O)Nc2cccc(Br)c2)C1=O` (stereo unspecified)?
Exocytosis inh: 4; SMARCA2 activ: 9.6*; JMJD2C inh: 15; beta cell repl: -2; ALR H2O2 inh: -5; SMARCA2 act conf: 1; VP16 Luc act: 1

How did CC1CCN(CC(O)Cn2c3ccccc3c3ccccc32)CC1 (stereo unspecified) do in these assays?
Exocytosis inh: 18; SMARCA2 activ: -2; JMJD2C inh: 5; beta cell repl: 2; ALR H2O2 inh: -66; M18AAP inhibitor: -3

Results for CN(C)c1cnn(-c2ccccc2)c(=O)c1Cl ?
Exocytosis inh: 0; SMARCA2 activ: 8.5*; JMJD2C inh: -4; beta cell repl: 1; ALR H2O2 inh: 0; M18AAP inhibitor: -2; SMARCA2 act conf: 6; VP16 Luc act: 2

What do the screens show for `COc1ccc(S[C@]2(C(=O)N3CCCC3)CC(=O)N(C(=O)C3CC3)[C@@H]2c2ccc(OC)cc2)cc1`?
SMARCA2 activ: -1

How did N#Cc1ccc(NCCCN2CCC(C(O)(c3ccccc3)c3ccccc3)CC2)cc1 do in these assays?
SMARCA2 activ: 2

How did Cc1cc(C)nc(NC(=O)/C=C/c2ccc3c(c2)OCO3)c1 do in these assays?
Exocytosis inh: -3; SMARCA2 activ: 11*; JMJD2C inh: 2; beta cell repl: -3; ALR H2O2 inh: -1; M18AAP inhibitor: 0; SMARCA2 act conf: 9.9*; VP16 Luc act: 8.4*

What do the screens show for `O=C(NCCCNC(=O)c1ccccn1)c1ccccn1`?
Exocytosis inh: 0; SMARCA2 activ: -1; JMJD2C inh: -1; beta cell repl: -2; ALR H2O2 inh: 3; M18AAP inhibitor: 12

What do the screens show for `O=C(O)c1cc(N/N=C2/CC(c3ccccc3)Oc3ccccc32)ccc1Cl` (stereo unspecified)?
Exocytosis inh: 1; SMARCA2 activ: 10*; JMJD2C inh: 2; beta cell repl: -3; ALR H2O2 inh: 98*; M18AAP inhibitor: 24; SMARCA2 act conf: 3; VP16 Luc act: 2

Results for CS(=O)(=O)n1nc(-c2ccc(Cl)cc2)nc1N ?
Exocytosis inh: -1; SMARCA2 activ: 8.5*; JMJD2C inh: 1; beta cell repl: -1; ALR H2O2 inh: -4; M18AAP inhibitor: 3; SMARCA2 act conf: 1; VP16 Luc act: 1

Results for C=CCN1C(=O)[C@H](CC(=O)NCCC(C)C)[C@@]2(C(=O)OCC)CCCC=C12 ?
SMARCA2 activ: -2

How did Cc1cc(C(=O)Nc2cnc3ccccc3c2)ccc1[N+](=O)[O-] do in these assays?
Exocytosis inh: -2; SMARCA2 activ: 9.3*; JMJD2C inh: 6; beta cell repl: -2; ALR H2O2 inh: 3; M18AAP inhibitor: 0; SMARCA2 act conf: 5; VP16 Luc act: 8.5*

How did CCc1cc(=O)oc2c(CN3CCCC3)c(O)c(Cl)cc12 do in these assays?
Exocytosis inh: 2; SMARCA2 activ: -2; JMJD2C inh: -1; beta cell repl: -2; ALR H2O2 inh: 5; M18AAP inhibitor: 0

How did O=C(Nc1cccc(Cl)c1)O/N=C\c1ccncc1 do in these assays?
Exocytosis inh: -3; SMARCA2 activ: 5; JMJD2C inh: -4; beta cell repl: -1; ALR H2O2 inh: -13; M18AAP inhibitor: 1

What do the screens show for `CCN=C1NC(c2ccccc2C(F)(F)F)C(C(=O)OC)=C(C)N1Cc1ccc(C(F)(F)F)cc1` (stereo unspecified)?
SMARCA2 activ: -2

Results for CCN(C(=O)COC(=O)c1c(-c2ccccc2)noc1C)C1CCS(=O)(=O)C1 (stereo unspecified) ?
Exocytosis inh: -2; SMARCA2 activ: 8.6*; JMJD2C inh: 2; beta cell repl: 2; ALR H2O2 inh: -10; M18AAP inhibitor: -7; SMARCA2 act conf: -3; VP16 Luc act: 1

Results for Cc1cc(C(=O)c2cccs2)c(N)s1 ?
Exocytosis inh: 5; SMARCA2 activ: 8.9*; JMJD2C inh: 6; beta cell repl: -4; ALR H2O2 inh: 99*; M18AAP inhibitor: 9; SMARCA2 act conf: -1; VP16 Luc act: 2

How did Cc1ccc(S(=O)(=O)N2C(c3ccccc3)CC(=O)C3CN(S(=O)(=O)c4ccc(Cl)cc4)C(c4ccccc4)CC32)cc1 (stereo unspecified) do in these assays?
Exocytosis inh: -5; SMARCA2 activ: 0

How did Cc1ccc(/C=c2/sc3n(c2=O)CCCN=3)o1 do in these assays?
Exocytosis inh: 8; SMARCA2 activ: 8.7*; JMJD2C inh: -6; beta cell repl: 1; M18AAP inhibitor: 25; SMARCA2 act conf: 6; VP16 Luc act: 4

How did COc1ccc(-c2cc(-c3nnc4sc(-c5cccs5)nn34)[nH]n2)cc1 do in these assays?
SMARCA2 activ: 8.5*; SMARCA2 act conf: 7; VP16 Luc act: 8.1*

Results for Oc1ccccc1/C=N/Nc1nc2ccccc2o1 ?
Exocytosis inh: 0; SMARCA2 activ: -5; JMJD2C inh: -3; beta cell repl: -6; M18AAP inhibitor: 19

What do the screens show for `O=C(c1ccc2nccnc2c1)N1CCCC(Nc2ccc(F)c(F)c2)C1` (stereo unspecified)?
Exocytosis inh: 19; SMARCA2 activ: -1; JMJD2C inh: -1; beta cell repl: 4; ALR H2O2 inh: 2; M18AAP inhibitor: -2

How did c1ccc(CN2CCCC3CC2c2ccccc23)cc1 (stereo unspecified) do in these assays?
SMARCA2 activ: -4

Results for Cc1ccc(NC(=S)N2CCC(c3ccccc3)C2)c(Cl)c1 (stereo unspecified) ?
Exocytosis inh: -2; SMARCA2 activ: 8.8*; JMJD2C inh: 4; beta cell repl: -3; ALR H2O2 inh: -1; M18AAP inhibitor: 5; SMARCA2 act conf: 4; VP16 Luc act: 9.3*

How did COc1ccccc1CNc1ccc(C(=O)O)cc1 do in these assays?
Exocytosis inh: 1; SMARCA2 activ: -3; JMJD2C inh: 23; beta cell repl: -1; ALR H2O2 inh: -5; M18AAP inhibitor: -6

How did C[C@@H]1CN([C@@H](C)CO)C(=O)CCCn2cc(nn2)CO[C@H]1CN(C)C(=O)Nc1ccccc1 do in these assays?
SMARCA2 activ: -4
